PubChem BioAssay (NCI)
About 83,000 compounds went through this panel and 20% of them were active in at least one assay; those are over-represented in the sample as a whole.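 Results are percent growth after 48 hours of single-concentration exposure. 100 means growth as in untreated cells, lower positive values show inhibition; negative values down to -100 show cell death.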 Calls of active or inactive are those of the source. How the source made its calls: active means growth percent below 10; inactive means the rest.

Legend:
Assay in all cases: NCI-60 one-dose screen, 48 h (100 = growth as untreated, 0 = no growth, -100 = all killed)
Settings in all cases: 10 µM unless noted
[1] = tested on: HCT-15 colon
[2] = tested on: HT29 colon
[3] = tested on: SNB-75 CNS
[4] = tested on: SNB-19 CNS
[5] = tested on: U251 CNS
[6] = tested on: PC-3 prostate
[7] = tested on: SK-MEL-5 melanoma
[8] = tested on: UACC-62 melanoma
[9] = tested on: LOX IMVI melanoma
[10] = tested on: SK-MEL-28 melanoma
[11] = tested on: SK-MEL-2 melanoma
[12] = tested on: EKVX NSCLC
[13] = tested on: SN12C renal
[14] = tested on: UO-31 renal
[15] = tested on: TK-10 renal
[16] = tested on: ACHN renal
[17] = tested on: CAKI-1 renal
[18] = tested on: CCRF-CEM leukemia
[19] = tested on: MOLT-4 leukemia
[20] = tested on: A498 renal

Measured: growth

COC(=O)c1c2c(c(C)[n+]([O-])c1C)C(=O)C=C(NCc1ccc(F)c(Cl)c1)C2=O
active: [1] -70.4% | [2] 3.68% | [3] -96.9% | [4] -48.5% | [5] -21.7% | [6] -1.13% | [7] -97.7% | [8] -70.8% | [9] -64.5% | [10] -11.8% | [11] -42.8% | [12] -63.3% | [13] -85.7% | [14] -49.5% | [16] -38.4% | [17] -16.1% | [18] -2.7% | [19] -35.6%
inactive: [15] 21.2%

FC(F)(F)Oc1ccc2c(c1)C[C@H]1C[C@@H](c3ccoc3)N2O1
inactive: [1] 95.1% | [2] 99.9% | [3] 99.5% | [4] 105% | [5] 94.5% | [6] 92.8% | [7] 115% | [8] 98.8% | [9] 91.8% | [10] 108% | [11] 118% | [12] 93.9% | [13] 110% | [14] 100% | [15] 97.4% | [16] 94% | [17] 82.6% | [20] 93.2% | [18] 102% | [19] 96.4%

Cn1cc(C(=O)NCCC(=N)N)cc1NC(=O)CN=C(N)N
inactive: [1] 111% | [2] 107% | [3] 88.9% | [4] 101% | [5] 98% | [6] 92.5% | [7] 101% | [8] 98% | [9] 97.5% | [10] 92.6% | [11] 105% | [12] 103% | [13] 95.6% | [14] 84% | [15] 109% | [16] 102% | [17] 99.1% | [20] 108% | [18] 100% | [19] 103%

O=C(CCc1nnc2sc(-c3ccccc3)nn12)c1nc2ccccc2[nH]1
inactive: [1] 98.5% | [2] 62.1% | [3] 83.9% | [4] 104% | [5] 88.7% | [6] 85.7% | [7] 92.4% | [8] 102% | [9] 88.3% | [10] 103% | [11] 104% | [12] 99.5% | [13] 86.6% | [14] 77.5% | [15] 108% | [16] 101% | [17] 103% | [20] 80.4% | [19] 78.4%

O=c1ccc2ccccc2o1
inactive: [1] 98% | [2] 102% | [3] 89.4% | [4] 112% | [5] 104% | [6] 82.2% | [7] 107% | [8] 98.4% | [9] 109% | [10] 108% | [11] 101% | [12] 109% | [13] 109% | [14] 89.9% | [15] 98.3% | [16] 93.8% | [17] 89.7% | [20] 96.4% | [18] 87.4%

COc1cc(C(=O)/C=C/c2c(-c3cccs3)nc3sccn23)cc(OC)c1OC
inactive: [4] 14.4% | [10] 16.5% | [14] 10.2% | [16] 12.4% | [18] 10.8%
active: [1] -36.7% | [2] -13.8% | [3] -27.7% | [5] 0.929% | [6] 7.06% | [7] -37.9% | [8] -56.4% | [9] -68.5% | [11] -3.21% | [12] 3.45% | [13] 4.03% | [15] 3.46% | [17] -29% | [20] -26.3% | [19] -1.21%

CC(C)N1CCN(c2ccc(OC[C@H]3CO[C@](Cn4cncn4)(c4ccc(Cl)cc4Cl)O3)cc2)CC1
inactive: [1] 62.3% | [2] 21.5% | [3] 89.7% | [4] 97.7% | [5] 73.8% | [6] 73.9% | [7] 47.9% | [8] 71.6% | [9] 86.5% | [10] 63.2% | [11] 95% | [12] 91.4% | [13] 81.2% | [14] 98.7% | [15] 91.5% | [16] 102% | [17] 79.3% | [20] 76.7% | [18] 82.6% | [19] 86.2%

CC1SC(c2ccc(Cl)cc2)N(CCc2cccs2)C1=O (configuration not stated)
inactive: [4] 12.4% | [18] 10.1%
active: [1] 1.46% | [2] -40.2% | [3] -9.5% | [5] -8.49% | [6] -1.67% | [7] -99.2% | [8] -46.3% | [9] -85.2% | [10] 8.16% | [11] -72.8% | [12] -12.5% | [13] -75.6% | [14] 1.81% | [15] -16.5% | [16] -6.58% | [17] -33.6% | [20] -13.7% | [19] -4.19%

O=[N+]([O-])c1ccc2nc(N/N=C/c3ccc(O)cc3)sc2c1
active: [11] -0.896%
inactive: [1] 53.4% | [2] 78% | [3] 73.7% | [4] 77.9% | [5] 45.9% | [6] 38.4% | [7] 58.1% | [8] 81.7% | [9] 49.7% | [10] 89% | [12] 85.5% | [13] 54.7% | [14] 27.5% | [15] 54% | [16] 47% | [17] 23.2% | [20] 91.5% | [19] 24%

CN1CCN(C)c2cncc(Br)c2C1=O
active: [12] -82.7% | [17] -89.3%
inactive: [1] 105% | [2] 107% | [3] 101% | [4] 106% | [5] 106% | [6] 103% | [7] 101% | [8] 105% | [9] 102% | [10] 110% | [11] 118% | [13] 101% | [14] 79.5% | [15] 126% | [16] 108% | [20] 85% | [19] 98.5%

CCCCCCCC/C=C\CCCCCCCCOc1cccc(CC(=O)NCC[N+]2(C)CCCC2)c1
inactive: [1] 98.7% | [2] 38.5% | [3] 53.3% | [4] 62.6% | [5] 53.5% | [6] 36.3% | [7] 94.1% | [8] 71.7% | [9] 87% | [10] 98.6% | [11] 107% | [12] 89.4% | [13] 53% | [14] 94.1% | [15] 84.7% | [16] 99% | [17] 78.1% | [18] 51.6% | [19] 80.3%

O=C(NC1CC1)c1cc2n(n1)CC(c1ccccc1)N2 (configuration not stated)
inactive: [1] 95.3% | [2] 107% | [3] 91.2% | [4] 100% | [5] 102% | [6] 98.8% | [7] 99.4% | [8] 88.4% | [9] 98.3% | [10] 107% | [11] 99.9% | [12] 83.7% | [13] 102% | [14] 95.8% | [15] 102% | [16] 106% | [17] 91.4% | [18] 108% | [19] 109%

O=C(NCc1ccc(F)cc1)C1CN(c2ccc(Cl)cc2)N(c2ccc(Cl)cc2)C1=O (configuration not stated)
inactive: [1] 45.1% | [2] 25.6% | [3] 36.7% | [4] 78.1% | [5] 56.6% | [6] 61.9% | [7] 52.9% | [8] 42% | [9] 72.3% | [10] 74.9% | [11] 64.6% | [12] 74.8% | [13] 83% | [14] 51% | [15] 100% | [16] 75.6% | [17] 57.6% | [20] 39.8% | [18] 61.8% | [19] 37.1%

CCCCCCCCCCCCCCCC[N+]1(C)CCOCC1
inactive: [1] 40.4% | [3] 11.7% | [7] 40% | [8] 46.9% | [10] 86% | [11] 57.7% | [12] 64.1% | [13] 15.4% | [14] 59.6% | [16] 62.8% | [17] 76.3% | [20] 48.8%
active: [2] 1.36% | [4] -29.1% | [5] -84.8% | [6] -52% | [9] -79% | [15] -36.8% | [18] -42.1% | [19] -57.8%

CCOc1ccc(-c2cnnn2-c2nonc2-n2cccc2)cc1
active: [2] 1.88% | [3] 5.23% | [19] 8.83%
inactive: [1] 22.6% | [4] 37% | [5] 17.6% | [6] 30.4% | [7] 24.7% | [8] 35.6% | [9] 33.1% | [10] 37.5% | [11] 18.3% | [12] 60.9% | [13] 40.1% | [14] 29.8% | [15] 45.3% | [16] 47.3% | [17] 46.4% | [20] 18.7%

COc1ccc(S(=O)(=O)c2ccc(C(N)=O)cc2)cc1NC(=O)c1[nH]c(C)c2c1CCCCC2=O
active: [3] -13.8%
inactive: [1] 99.6% | [2] 32.6% | [4] 60.2% | [5] 38.6% | [6] 68% | [7] 48.5% | [8] 17% | [9] 32% | [10] 67.5% | [11] 74.1% | [12] 75% | [13] 76.7% | [14] 78.5% | [15] 81.1% | [16] 101% | [17] 93.4% | [20] 11.1% | [18] 56.6% | [19] 49.4%
